Pol kappa inh: qHTS for Inhibitors of Polymerase Kappa; DNA polymerase kappa (Homo sapiens), Q9UBT6; purified Pol kappa, fluorescent DNA synthesis assay, 10 min; Potency, µM (top dose mostly 107 µM), for the others: top-dose activity, negative = inhibition, usual class: inhibitors; 0.53% of 400,000 active; further: on the % scale 0 is the no-effect control and ±100 the full control effect
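Inhibition of 10 nM Pol kappa is measured by a fluorescent read-out at 0 and 10 min following addition of 50 nM substrate (final), with a 15-min room-temperature compound preincubation.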
Pol beta inh: qHTS Assay for Inhibitors of DNA Polymerase Beta | P06746 | Pol beta primer extension/strand displacement, fluorescence kinetic | Potency, µM (highest dose often 114 µM), for inactives: at the highest dose activity change, negative = inhibition, actives largely listed as inhibitors | 1.3% of 340,000 active; further: on the % scale 0 is the no-effect control and ±100 the full control effect
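Pol beta (10 nM) and compounds were preincubated 15 min at room temperature, then 50 nM substrate (final) started primer extension/strand displacement. Reads were taken at 0 and 10 min; concentration-response data were fitted to a four-parameter Hill equation.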
Pol iota inh: qHTS for Inhibitors of Polymerase Iota. AID 588590, 2011. 1% of 390,000 active. DNA polymerase iota (Homo sapiens), Q9UNA4. Potency, µM (series often up to 115 µM), for inactives: top-dose activity, negative = inhibition, hits mostly inhibitors. Pol iota fluorescent replication assay, 10 min
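Pol iota at 10 nM preincubated 15 min with compounds at room temperature; reaction started with fluorescent substrate, 50 nM final. Fluorescence read kinetically at 0 and 10 min; buffer-only wells as negative control.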
POLH inh: qHTS for Inhibitors of Polymerase Eta. DNA polymerase eta (Homo sapiens), Q9Y253. recombinant Pol eta, fluorescent DNA replication assay. Potency, µM (doses to about 114 µM), for the others: at the highest dose activity change, negative = inhibition, hits mostly inhibitors. 1.2% of 390,000 active; further: on the % scale 0 is the no-effect control and ±100 the full control effect
Target sequence (Q9Y253 whole entry, looked up): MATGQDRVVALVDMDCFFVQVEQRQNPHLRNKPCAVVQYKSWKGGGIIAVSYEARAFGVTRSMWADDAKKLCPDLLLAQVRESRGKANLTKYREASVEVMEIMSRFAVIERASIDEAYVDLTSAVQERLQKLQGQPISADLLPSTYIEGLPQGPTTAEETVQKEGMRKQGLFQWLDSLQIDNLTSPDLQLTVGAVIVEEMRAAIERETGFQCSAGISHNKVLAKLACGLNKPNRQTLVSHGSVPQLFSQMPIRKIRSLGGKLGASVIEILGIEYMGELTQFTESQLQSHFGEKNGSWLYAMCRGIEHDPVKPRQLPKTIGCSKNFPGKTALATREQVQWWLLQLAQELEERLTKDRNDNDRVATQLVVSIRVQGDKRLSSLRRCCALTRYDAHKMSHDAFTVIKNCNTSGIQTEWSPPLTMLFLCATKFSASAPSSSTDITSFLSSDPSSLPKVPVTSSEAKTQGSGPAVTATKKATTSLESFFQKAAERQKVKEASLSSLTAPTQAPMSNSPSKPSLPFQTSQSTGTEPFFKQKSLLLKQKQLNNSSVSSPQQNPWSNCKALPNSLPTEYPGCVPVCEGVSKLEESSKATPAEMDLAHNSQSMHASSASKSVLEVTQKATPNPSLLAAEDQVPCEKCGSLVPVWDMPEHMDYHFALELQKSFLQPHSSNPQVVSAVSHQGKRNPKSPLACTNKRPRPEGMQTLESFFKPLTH
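Fluorescent replication assay: 50 nM final substrate added after a 15 min room-temperature compound preincubation with 10 nM enzyme. Signal taken at 0 min and again at 10 min.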
GLS inhibitor: qHTS for Inhibitors of Glutaminase (GLS); Potency, µM (doses to about 45.5 µM), for inactives: at the highest dose activity change, negative = inhibition, actives largely listed as inhibitors; Glutaminase kidney isoform, mitochondrial (Homo sapiens), O94925; 0.21% of 410,000 active; GLS enzymatic activity, qHTS titration; further: on the % scale 0 is the no-effect control and ±100 the full control effect
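Compounds were pin-transferred onto hKGA, after which L-glutamine (1 mM solution) and a detection mix of glutamate oxidase, HRP and Amplex Red were added. Initial and 30 min RT fluorescence reads were collected.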
APEX1 inh: qHTS Assay for Inhibitors of the Human Apurinic/apyrimidinic Endonuclease 1 (APE1); DNA repair nuclease/redox regulator APEX1 (Homo sapiens), P27695; recombinant APE1, TAMRA/BHQ-2 abasic DNA cleavage fluorescence; Potency, µM (highest dose often 65.8 µM), for inactives: at the top dose activity change, negative = inhibition, most hits filed as inhibitors; 0.35% of 350,000 active; AID 2517, 2012;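 further: plate controls were vehicle for no effect and reference inhibitor for full effect; nearly all actives have a fitted effect of over 55% in size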
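Enzyme (0.75 nM final) and test compound are incubated 15 min at room temperature before adding 50 nM quenched THF abasic-site duplex. Cleavage dequenches TAMRA, followed at 525/598 nm over three reads one minute apart.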
Active calls of the source: *; ? = inconclusive; nt = no result given; [ ] = dose if it differs, or a comment. Most compounds without a hit are left out; they make up all but 2.4% or so of the library. The call rests on the fitted dose curve; in most records, active means well fitted curve in the direction sought with a large enough effect; inconclusive means small, poorly fitted or top-dose-only effect, or another doubt; inactive means no such curve, though single readings can be large; an effect the other way counts as inactive or inconclusive. Potency means the concentration at half of the fitted maximal effect.

SMILES	Pol kappa inh	Pol beta inh	Pol iota inh	POLH inh	GLS inhibitor	APEX1 inh
COc1ccccc1CCNC(=O)c1cc(-c2ccccn2)nc2ccc(Br)cc12	nt	1%	nt	nt	nt	0%
O=C1CCCC(O)=C1N=Nc1c(Cl)cc(C(F)(F)F)cc1Cl	?	?	79µM*	-17%	26%	?
O=C(c1ccc(Cl)cc1)c1c[nH]c(C(=O)C(Cl)(Cl)Cl)c1	-5%	13%	-15%	20µM*	-13%	1%
O=C(Nc1ccncc1)c1cc2ccccc2cc1O	-1%	nt	7.9µM*	-12%	-5%	-4%
CCCC[C@@H](C)/C=C(C)/C=C(\C)C(=O)NC1=C[C@@](O)(/C=C/C=C/C=C/C(=O)NC2=C(O)CCC2=O)[C@@H]2O[C@@H]2C1=O	27µM*	nt	nt	nt	nt	?
CC1(C)C(=O)Nc2ccccc2N1C(=O)COC(=O)c1cc(Cl)cc(Cl)c1	-6%	nt	?	-16%	-19%	-39%
O=C1OC(c2ccco2)=N/C1=C\c1ccc(-c2cccc(C(F)(F)F)c2)o1	-29%	-1%	2%	79µM*	-15%	1%
COc1ccc(/C=N/N2C(C)CCCC2C)cc1O (stereo unspecified)	-7%	41%	140%	-3%	11µM*	3%
O=C(NNc1c2ccccc2nc2ccccc12)c1ccc(O)cc1	-10%[60.1 µM]	79µM*	-6%	-6%	23%	0%
COc1cc(/C=C2\SC(=S)N(C(Cc3ccccc3)C(=O)O)C2=O)ccc1O (stereo unspecified)	?	50µM*	?	?	-4%	?
Cc1cc(/C=C(\C#N)C(=O)Nc2ccccc2)c(C)n1-c1ccc(F)cc1	-16%	-12%	4%	-11%	7%	nt
CC1CCCC(C)N1/N=C/c1ccc(O)c(O)c1 (stereo unspecified)	40µM*	2.2µM*	?	?	-7%	11%
COc1ccccc1NC(=O)c1ncn(-c2ccccc2)n1	-7%	5%	89µM*	nt	-8%	nt
Cc1sc2nc(SCC(=O)Nc3ccc(S(N)(=O)=O)cc3)[nH]c(=O)c2c1C	-16%	25µM*	?	?	9%	11%
O=C1C=C(NCc2ccc(Cl)cc2)CC(c2ccco2)C1 (stereo unspecified)	-26%	?	?	?	4%	-5%
Cc1ccc(NC(=O)c2ccc3c(SCC(=O)O)c4c(nc3c2)CCCC4)c(Br)c1	5%	?	?	?	-10%	19%
CCSc1nc2c(c(=O)[nH]c(=O)n2C)n1C/C=C(/C)Cl	-17%	8%	8%	-6%	4%	-7%
Clc1ccc(-c2nn3c(-c4ccccc4)nnc3s2)cc1	-10%	?	23%	?	-1%	-4%
CC(C)N1C2OC(C3OC4C(O3)N(C(C)C)S(=O)(=O)N4C(C)C)OC2N(C(C)C)S1(=O)=O (stereo unspecified)	-10%	23%	17%	6%	-6%	11%
O=C(O)c1cccnc1SCC(=O)N1CCCc2ccccc21	-38%	?	?	20µM*	?	-7%
Cc1ccc(-n2c(-c3ccccc3)nsc2=NC#N)cc1	-15%	nt	89µM*	nt	nt	nt
O=C1C=C(O)c2c(O)cccc2C1=O	nt	16µM*	nt	nt	nt	?
COCc1cc(OC)nc(-c2csc(C)n2)n1	-5%	-13%	23%	-6%	1%	8%
O=C(N[C@@H]1C/C=C\C[C@@H](CC(=O)N(CCO)Cc2ccccc2)C(=O)NCCOC1=O)OCC1c2ccccc2-c2ccccc21	-16%	nt	-25%	-6%	12%	24µM*
CCN(CC)C(=O)CC(c1cc(OC)c(OC)c(OC)c1)c1c(OC)cc(OC)c2ccc(=O)oc12 (stereo unspecified)	-10%	5%	-24%	-2%	6%	-4%
SMILES	Pol kappa inh	Pol beta inh	Pol iota inh	POLH inh	GLS inhibitor	APEX1 inh
COc1ccc(CNC(=S)NCc2ccc(Cl)cc2)cc1OC	0%	30%	13%	-17%	4%	-12%
O=C(N/N=C/c1ccc(OC(F)F)cc1)c1ccc(Br)cc1	-3%	79µM*	-14%	-14%	8%	-2%
Cc1ccc(NC(=O)Cn2cc(C(=O)c3ccco3)c3ccccc32)cc1	-3%[60.1 µM]	11µM*	79µM*	-5%	-3%	nt
O=C(N/N=C\C=C\c1ccco1)c1cncc(Br)c1	89µM*	?	20µM*	?	6%	-2%
CN(N=Cc1ccccc1)C(=S)Nc1ccccc1	nt	nt	nt	-15%	16µM*	nt
O=C(O)/C(=C\c1ccc(Cl)c([N+](=O)[O-])c1)c1ccc(S(=O)(=O)N2CCCCC2)s1	-32%	?	?	79µM*	-24%	-8%
COc1ccc(NS(=O)(=O)c2cc([N+](=O)[O-])ccc2NN=Cc2ccccc2OCC(=O)O)cc1	-35%	nt	?	?	28%	-2%
CCCn1cc(S(=O)(=O)CC(=O)Nc2ccc(OCC)cc2)c2ccccc21	-9%	89µM*	15%	-8%	-1%	-8%
CCCCNC(=O)c1cc2c(-c3ccc(Cl)cc3)nn(C)c2s1	9%	1%	-2%	-16%	-8%	?
Cc1cc(-c2n[nH]c(=S)n2/N=C/c2ccc(Br)s2)n[nH]1	-4%	44%	?	-12%	-14%	8%
Nn1c(SCC(=O)N2CCCc3ccccc32)nncc1=O	-10%	13%	32%	-8%	3%	4%
CCCCNS(=O)(=O)c1ccc2nc(-c3cccnc3)cc(C(=O)NCCCOC)c2c1	-11%	1%	47%	1%	4%	-7%
Cc1cccc(C)c1NC(=O)Cn1cc(C(=O)c2ccco2)c2ccccc21	-22%	50µM*	79µM*	?	-9%	nt
CCOc1ccc(N=C2NC(=O)S/C2=C\c2ccc(OC)cc2)cc1	-8%	10µM*	?	-10%	2%	0%
